Inconclusive results are not listed. The source made the active and inactive calls. Unless noted, calls come from the whole dose curve; as a rule, active = well fitted curve in the direction sought with a large enough effect in the repeat runs; inconclusive = weak or mixed curves; inactive = no such curve, though single readings can be large; an effect the other way counts as inactive or inconclusive.
What was measured:
[1] = qHTS RealTime-Glo MT Cell Viability Assay in HepG2 cells - 16 hour (AID 1224885); note: nearly all actives have a fitted effect of over 50% in size
Summary of the method: (§1)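 Cells + NanoLuc/prosubstrate dispensed (600 cells/well) → 5 h at 37 C/5% CO2 → compounds in DMSO transferred → 40 h incubation at 37 C, luminescence read at 0, 8, 16, 24, 32, 40 h.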

[2] = qHTS RealTime-Glo MT Cell Viability Assay in HEK293 cells - 24 hour (AID 1224886); note: top concentration of the series differs between compounds; nearly all actives have a fitted effect of over 50% in size
Summary of the method: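 Tox21 10K qHTS, HEK293, 600 cells/well, RealTime-Glo reagent co-dispensed with cells; 5 h preincubation, compound by pintool, 37 C, luminescence at 0–40 h.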

[3] = qHTS RealTime-Glo MT Cell Viability Assay in HEK293 cells - 8 hour (AID 1224887); note: top concentration of the series differs between compounds; nearly all actives have a fitted effect of over 50% in size
Summary of the method: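 600 cells/well were plated with the nonlytic NanoLuc/prosubstrate reagent, pre-incubated 5 h, then given 23 nL of compound in DMSO. Incubation at 37 C for 40 h, with luminescence from viable-cell-reduced substrate read repeatedly from 0 h.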

[4] = A CellTox Green Cytotoxicity Assay to monitor cytotoxicity in HEK293 cells - 16 hour (AID 1224888); note: nearly all actives have a fitted effect of over 35% in size
Summary of the method: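 HEK293 cells, 600/well, were preincubated 5 hours and then exposed to compounds at 37 C for up to 40 hours. A cell-impermeant cyanine dye staining dead-cell DNA was read by fluorescence at 0, 8, 16, 24, 32 and 40 h time points.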

[5] = qHTS RealTime-Glo MT Cell Viability Assay in HepG2 cells - 0 hour (AID 1224889); note: nearly all actives have a fitted effect of over 50% in size
Summary of the method: as §1

[6] = A CellTox Green Cytotoxicity Assay to monitor cytotoxicity in HepG2 cells - 8 hour (AID 1224890); note: nearly all actives have a fitted effect of over 45% in size
Summary of the method: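 HepG2 cells, 600/well, preincubated 5 h with CellTox Green dye, then exposed to Tox21 compounds in DMSO at 37 C for up to 40 h. Dead-cell DNA fluorescence read at the indicated time point.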

[7] = qHTS assay to identify small molecule antagonists of the estrogen receptor alpha (ER-alpha) signaling pathway using the BG1 cell line in the presence of 0.1 nM 17-beta-estradiol - cell viability counter screen (AID 1259241); note: nearly all actives have a fitted effect of over 40% in size
Summary of the method: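 Viability in VM7Luc4E2 cells after 22 hr compound exposure under 0.1 nM 17beta-estradiol stimulation, by CellTiter-Fluor.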

[8] = qHTS assay to identify small molecule antagonists of the androgen receptor (AR) signaling pathway using the MDA cell line in the presence of 0.5 nM R1881 - cell viability counter screen (AID 1259242); note: nearly all actives have a fitted effect of over 45% in size
Summary of the method: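 MDA-kb2 cells (MMTV-luciferase, AR/GR responsive) were treated with compounds plus 0.5 nM R1881 (final) for 16 hr at 37C, 0% CO2. Viability was then read in the same wells as live-cell protease fluorescence (CellTiter-Fluor, 30 min).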

[9] = target: Androgen receptor (Homo sapiens) (UniProt P10275); assay: qHTS assay to identify small molecule antagonists of the androgen receptor (AR) signaling pathway using the MDA cell line in the presence of 0.5 nM R1881 (AID 1259243); note: nearly all actives have a fitted effect of over 50% in size
Chain of Androgen receptor (Homo sapiens) (P10275 whole entry, looked up): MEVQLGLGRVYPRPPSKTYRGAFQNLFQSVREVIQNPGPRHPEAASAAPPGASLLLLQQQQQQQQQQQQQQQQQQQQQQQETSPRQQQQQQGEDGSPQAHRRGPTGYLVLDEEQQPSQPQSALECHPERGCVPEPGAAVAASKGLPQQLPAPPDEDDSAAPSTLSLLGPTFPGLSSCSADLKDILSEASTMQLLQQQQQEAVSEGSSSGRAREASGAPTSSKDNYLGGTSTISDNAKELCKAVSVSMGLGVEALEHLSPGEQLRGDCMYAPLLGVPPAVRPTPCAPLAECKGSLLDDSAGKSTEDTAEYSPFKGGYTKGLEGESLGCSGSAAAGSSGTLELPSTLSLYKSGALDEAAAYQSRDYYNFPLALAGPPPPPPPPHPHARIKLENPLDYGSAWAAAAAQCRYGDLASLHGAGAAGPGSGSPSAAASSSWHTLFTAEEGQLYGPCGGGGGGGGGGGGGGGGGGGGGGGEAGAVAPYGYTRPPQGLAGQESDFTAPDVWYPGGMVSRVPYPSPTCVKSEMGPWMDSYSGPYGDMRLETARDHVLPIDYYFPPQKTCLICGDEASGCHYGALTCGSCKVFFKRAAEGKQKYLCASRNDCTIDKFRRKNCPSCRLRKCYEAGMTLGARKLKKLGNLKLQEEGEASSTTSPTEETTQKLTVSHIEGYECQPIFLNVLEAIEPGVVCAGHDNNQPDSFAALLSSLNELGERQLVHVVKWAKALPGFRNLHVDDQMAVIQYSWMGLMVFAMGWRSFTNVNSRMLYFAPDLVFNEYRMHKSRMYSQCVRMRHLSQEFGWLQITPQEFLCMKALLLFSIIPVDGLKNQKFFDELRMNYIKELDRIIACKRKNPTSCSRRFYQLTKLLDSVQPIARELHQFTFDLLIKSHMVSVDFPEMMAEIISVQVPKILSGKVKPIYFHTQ
Summary of the method: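 MDA-kb2 cells (MMTV-luciferase, responsive to AR and GR) at 3,000/well, rested 5 h at 37C, 0% CO2, then given compounds plus 0.5 nM R1881 (final) for 16 hr. Luciferase read with ONE-Glo after 30 min at room temperature.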

[10] = target: Estrogen receptor (Homo sapiens) (UniProt P03372); assay: qHTS assay to identify small molecule antagonists of the estrogen receptor alpha (ER-alpha) signaling pathway using the BG1 cell line in the presence of 0.1 nM 17-beta-estradiol (AID 1259244); note: nearly all actives have a fitted effect of over 50% in size
Chain of Estrogen receptor (Homo sapiens) (P03372 whole entry, looked up): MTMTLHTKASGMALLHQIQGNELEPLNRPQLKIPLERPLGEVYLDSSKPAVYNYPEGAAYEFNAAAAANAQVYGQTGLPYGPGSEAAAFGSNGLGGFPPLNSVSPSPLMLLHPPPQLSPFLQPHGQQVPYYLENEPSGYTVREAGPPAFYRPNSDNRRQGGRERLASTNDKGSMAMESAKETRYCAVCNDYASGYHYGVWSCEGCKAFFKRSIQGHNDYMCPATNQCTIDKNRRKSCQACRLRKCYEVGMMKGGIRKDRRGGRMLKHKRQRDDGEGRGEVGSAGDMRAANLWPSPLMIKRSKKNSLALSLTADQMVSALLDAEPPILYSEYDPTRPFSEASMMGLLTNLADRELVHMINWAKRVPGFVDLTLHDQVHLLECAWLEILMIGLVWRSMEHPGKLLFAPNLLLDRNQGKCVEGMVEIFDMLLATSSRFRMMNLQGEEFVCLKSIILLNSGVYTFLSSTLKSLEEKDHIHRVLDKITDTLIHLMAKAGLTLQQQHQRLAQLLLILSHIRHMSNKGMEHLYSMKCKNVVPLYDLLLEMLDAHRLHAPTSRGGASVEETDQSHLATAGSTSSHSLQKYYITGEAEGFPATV
Summary of the method: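 VM7Luc4E2 cells (endogenous full-length ER-alpha, 4×ERE-luciferase), kept 5 days in phenol red-free, charcoal-stripped FBS medium; 4,000 cells/well. Compounds added with 0.1 nM (final) 17beta-estradiol, 22 hr at 37C; luminescence read with ONE-Glo after 30 min.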

[11] = qHTS assay to identify small molecule HDAC inhibitors - cell viability counter screen (AID 1259365)
Summary of the method: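 Cytotoxicity was gauged in wild-type HCT-116 cells after a brief 2hr treatment with DMSO-dissolved compounds at 37C and 5% CO2, using CellTiter-Glo luminescence developed for 30min at room temperature.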

[12] = qHTS assay to identify small molecule agonists of the sonic hedgehog signaling (Shh) pathway - cell viability counter screen (AID 1259366); note: nearly all actives have a fitted effect of over 50% in size
Summary of the method: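 Stable Gli1-Luc NIH/3T3 clone, 2,000 cells/well. Compound exposure 24hr at 37C. Read-out: CellTiter-Fluor fluorescence.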

[13] = qHTS assay to identify small molecule antagonists of the sonic hedgehog signaling (Shh) pathway - cell viability counter screen (AID 1259367); note: nearly all actives have a fitted effect of over 55% in size
Summary of the method: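 NIH/3T3-derived Gli1-Luc reporter cells (2,000 per well) rested 4 hr at 37 C, then received DMSO compounds plus conditioned medium. After 23 hr of treatment, CellTiter-Fluor was added for 1 hr at 37C and fluorescence read.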

[14] = qHTS assay to identify small molecule agonists of the sonic hedgehog signaling (Shh) pathway (AID 1259368; calls by dose curve;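 note: NIH/3T3-derived 3T3Gli1-Luc cells carrying a stable Gli1-driven firefly luciferase reporter; series mostly up to about 92 µM; nearly all actives have a fitted effect of over 15% in size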)
Summary of the method: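 NIH/3T3-derived 3T3Gli1-Luc cells with stably integrated Gli1-driven firefly luciferase, 2,000 cells/well, compounds added after 4 hr. Incubated 24 hr at 37C, 5% CO2; luminescence read after 30 min with luciferase reagent at room temperature.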

[15] = qHTS assay to identify small molecule antagonists of the sonic hedgehog signaling (Shh) pathway (AID 1259369; calls by dose curve; note: nearly all actives have a fitted effect of over 45% in size)
Summary of the method: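 NIH/3T3-derived Gli1-Luc reporter cells plated 4 h, dosed with compound, then stimulated with conditioned medium for 24 h at 37 C. Firefly luciferase luminescence read after 30 min with detection reagent at room temperature.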

[16] = target: Estrogen receptor beta (Homo sapiens) (UniProt Q92731); assay: qHTS assay to identify small molecule agonists of the estrogen receptor beta (ER-beta) signaling pathway (AID 1259377; active = well fitted activation curve with a large enough effect in the signal ratio in the repeat runs, not every such curve was filed as active; the % refers to the signal ratio)
Chain of Estrogen receptor beta (Homo sapiens) (Q92731 whole entry, looked up): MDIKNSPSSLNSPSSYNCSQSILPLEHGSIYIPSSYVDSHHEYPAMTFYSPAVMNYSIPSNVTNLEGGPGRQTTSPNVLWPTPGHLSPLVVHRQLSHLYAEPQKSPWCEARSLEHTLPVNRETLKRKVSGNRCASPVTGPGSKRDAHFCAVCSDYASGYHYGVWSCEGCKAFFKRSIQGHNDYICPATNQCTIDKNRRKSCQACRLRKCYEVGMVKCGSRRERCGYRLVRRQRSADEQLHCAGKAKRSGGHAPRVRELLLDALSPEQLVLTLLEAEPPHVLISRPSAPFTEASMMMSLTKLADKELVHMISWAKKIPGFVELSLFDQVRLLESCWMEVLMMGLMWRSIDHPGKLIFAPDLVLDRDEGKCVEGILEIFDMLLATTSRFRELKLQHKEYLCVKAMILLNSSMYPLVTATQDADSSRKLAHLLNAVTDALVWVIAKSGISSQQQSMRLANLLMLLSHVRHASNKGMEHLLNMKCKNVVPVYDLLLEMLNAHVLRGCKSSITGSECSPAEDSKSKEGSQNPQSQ
Summary of the method: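 Measured by fluorescence intensity from a B/G FRET beta-lactamase substrate (2 h, room temperature) in ER-beta-UAS-bla HEK293T cells treated with DMSO-dissolved compounds for 16 hr at 37C and 5% CO2.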

[17] = target: Estrogen receptor beta (Homo sapiens) (UniProt Q92731); assay: qHTS assay to identify small molecule antagonists of the estrogen receptor beta (ER-beta) signaling pathway (AID 1259378; active = well fitted inhibition curve with a large enough effect in the signal ratio in the repeat runs, not every such curve was filed as active; the % refers to the signal ratio)
Summary of the method: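 ER-beta-UAS-bla HEK293T (GripTite) cells in 2% charcoal-stripped FBS medium were preincubated 6 hr at 37C, dosed with compound, then stimulated with 1 nM E2 (final) for 16 hr; beta-lactamase reporter read by B/G FRET fluorescence after 2 hr substrate loading.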

[18] = qHTS assay to identify small molecule agonists of the androgen receptor (AR) signaling pathway in the presence of an antagonist - cell viability counter screen (AID 1259379);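 note: MDA-kb2 human breast cancer cells carrying an MMTV luciferase reporter; series mostly up to about 92 µM; nearly all actives have a fitted effect of over 25% in size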
Summary of the method: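 MDA-kb2 cells (MMTV-luciferase, AR/GR), 3,000/well, 5 h attachment, then 3.0 µM nilutamide (final) and compounds at 15 concentrations. Viability by CellTiter-Fluor fluorescence after 16 h at 37 °C, 0% CO2, in the reporter wells.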

[19] = qHTS assay to identify small molecule HDAC inhibitors (AID 1259364); note: top concentration of the series differs between compounds; nearly all actives have a fitted effect of over 45% in size
Summary of the method: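 Wild-type HCT-116 cells, plated overnight at 37 C, exposed to compounds 2 hr at 37 C; luminogenic HDAC-Glo substrate then added 30 min at room temperature. Luminescence reports relative endogenous class I/II HDAC activity.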

Measured: Potency

CC(C)C(=O)C(C)C
not listed: [19]
inactive: all other assays above

CCC(O)CO (configuration not stated)
inactive: all assays above

Nc1ccc2c(S(=O)(=O)O)cccc2c1S(=O)(=O)O
not listed: [10] | [16] | [17]
inactive: all other assays above

Nc1ccc(F)c([N+](=O)[O-])c1
not listed: [9]
inactive: all other assays above

CSc1nnc(C(C)(C)C)c(=O)[nH]1
not listed: [16]
inactive: all other assays above

CN1CCN(C)CC1
not listed: [14] | [15] | [16] | [17] | [18]
inactive: all other assays above

C=Cc1ccncc1
not listed: [10] | [14] | [16] | [17] | [18]
inactive: all other assays above
